{"source": "the supplement of paper PMC11732987", "about": "“Enantioselective OTUD7B fragment discovery through chemoproteomics screening and high-throughput optimisation” (Communications Chemistry, 2025)", "note": "Unmarked numbers belong to inactive results."}
{"target": "T1, USP22 (UniProt Q9UPT9)", "T1 sequence (whole entry)": "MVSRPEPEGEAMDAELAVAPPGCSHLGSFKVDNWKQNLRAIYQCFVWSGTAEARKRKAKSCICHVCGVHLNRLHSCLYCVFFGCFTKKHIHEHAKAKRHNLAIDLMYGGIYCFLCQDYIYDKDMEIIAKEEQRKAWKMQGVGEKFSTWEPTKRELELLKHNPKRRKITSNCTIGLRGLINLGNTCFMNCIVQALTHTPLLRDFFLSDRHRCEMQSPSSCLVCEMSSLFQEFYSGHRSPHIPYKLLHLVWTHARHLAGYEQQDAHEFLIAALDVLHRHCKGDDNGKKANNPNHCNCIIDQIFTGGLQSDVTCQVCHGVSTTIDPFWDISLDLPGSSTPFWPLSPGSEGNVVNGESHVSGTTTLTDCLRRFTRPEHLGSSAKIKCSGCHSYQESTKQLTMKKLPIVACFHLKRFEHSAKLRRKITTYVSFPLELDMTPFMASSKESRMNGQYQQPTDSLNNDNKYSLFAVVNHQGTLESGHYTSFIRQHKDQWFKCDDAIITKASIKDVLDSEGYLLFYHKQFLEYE", "experiment": "log2 ratio of Biotin-Ahx-Ub-VS probe labelling (fragment/DMSO); higher = less target engagement (more negative = stronger competition), active = hit call of the paper (q ≤ 0.05, log2 ratio ≤ -1)", "conditions": "compound concentration: 200 uM; treatment time: 3 h", "protocol": "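Competitive ABPP in HEK293T cell lysate. Lysates were treated with each chloroacetamide fragment at 200 µM for 3 h, then with Biotin-Ahx-Ub-VS (0.5 µM, 1 h), NeutrAvidin-enriched and analysed by diaPASEF LC-MS/MS. Protein LFQ was median-normalised; average log2 ratio is fragment/DMSO from an unpaired t-test (n=3 treated, n=44 DMSO). Hits: q ≤ 0.05, log2 ratio ≤ -1, unique peptides ≥ 2.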"}
{"molecule": "Cn1cc(CN(Cc2ccc(Cl)cc2)C(=O)CCl)cn1", "log2 ratio of Biotin-Ahx-Ub-VS probe labelling": 0.0724}
{"molecule": "COc1ccc(Cl)cc1NC(=O)CCl", "log2 ratio of Biotin-Ahx-Ub-VS probe labelling": -0.388}
{"molecule": "Cc1ncsc1CCNC(=O)CCl", "log2 ratio of Biotin-Ahx-Ub-VS probe labelling": 0.314}
{"molecule": "O=C(CCl)Nc1ccc(F)cc1Cl", "log2 ratio of Biotin-Ahx-Ub-VS probe labelling": -0.0369}
{"molecule": "NC(=O)C(Cc1ccccc1)NC(=O)CCl", "note": "(stereo not given)", "log2 ratio of Biotin-Ahx-Ub-VS probe labelling": -0.0897}
{"molecule": "Cc1nc(CC2CCN(C(=O)CCl)CC2)no1", "log2 ratio of Biotin-Ahx-Ub-VS probe labelling": -0.386}
{"molecule": "Cc1n[nH]c2c1CN(C(=O)CCl)CC2", "log2 ratio of Biotin-Ahx-Ub-VS probe labelling": -0.846}
{"molecule": "O=C(CCl)N1CCC(=C(F)CO)C1", "log2 ratio of Biotin-Ahx-Ub-VS probe labelling": 0.192}
{"molecule": "COc1ccc(CN(C)C(=O)CCl)cc1", "log2 ratio of Biotin-Ahx-Ub-VS probe labelling": -0.227}
{"molecule": "O=C(CCl)NCc1ccc(Cl)cc1", "log2 ratio of Biotin-Ahx-Ub-VS probe labelling": -0.199}
{"molecule": "Cc1ccccc1CN(C)C(=O)CCl", "log2 ratio of Biotin-Ahx-Ub-VS probe labelling": -0.0794}
{"molecule": "O=C(CCl)NCc1cccc(F)c1", "log2 ratio of Biotin-Ahx-Ub-VS probe labelling": -0.171}
{"molecule": "Cc1conc1C1CN(C(=O)CCl)C1", "log2 ratio of Biotin-Ahx-Ub-VS probe labelling": -0.421}
{"molecule": "CN(CCC(O)c1ccc(Br)cc1)C(=O)CCl", "note": "(stereo not given)", "log2 ratio of Biotin-Ahx-Ub-VS probe labelling": -0.43}
{"molecule": "Cl.O=C(CCl)N1CCn2ncc(O)c2C1", "log2 ratio of Biotin-Ahx-Ub-VS probe labelling": -0.609}
{"molecule": "Cc1ccccc1OCC(=O)N1CCN(C(=O)CCl)CC1", "log2 ratio of Biotin-Ahx-Ub-VS probe labelling": 0.0214}
{"molecule": "O=C(CCl)Nc1ccc(F)cc1F", "log2 ratio of Biotin-Ahx-Ub-VS probe labelling": -0.241}
{"molecule": "O=C(CCl)N1CC2(CCOCC2)C1", "log2 ratio of Biotin-Ahx-Ub-VS probe labelling": 0.0357}
{"molecule": "CCN(C(=O)CCl)C1CCCCC1", "log2 ratio of Biotin-Ahx-Ub-VS probe labelling": 0.0286}
{"molecule": "CN(C)C(=O)c1ccc(NC(=O)CCl)cc1", "log2 ratio of Biotin-Ahx-Ub-VS probe labelling": -0.0455}
{"molecule": "O=C(CCl)NC1CCS(=O)(=O)c2ccccc21", "note": "(stereo not given)", "log2 ratio of Biotin-Ahx-Ub-VS probe labelling": -0.0769}
{"molecule": "Cl.Cn1ncc2c1CCCC2NC(=O)CCl", "note": "(stereo not given)", "log2 ratio of Biotin-Ahx-Ub-VS probe labelling": 0.202}
{"molecule": "CCc1c[nH]c(CNC(=O)CCl)n1.Cl", "log2 ratio of Biotin-Ahx-Ub-VS probe labelling": -0.0631}
{"molecule": "O=C(CCl)N1CCCC1c1ccsc1", "note": "(stereo not given)", "log2 ratio of Biotin-Ahx-Ub-VS probe labelling": -0.304}
{"molecule": "Cc1nc(CN2CCCN(C(=O)CCl)CC2)no1.Cl", "log2 ratio of Biotin-Ahx-Ub-VS probe labelling": 0.125}
{"molecule": "Cc1nc(CNC(=O)CCl)c2ccccn12.Cl", "log2 ratio of Biotin-Ahx-Ub-VS probe labelling": 0.0129}
{"molecule": "COCC[C@@H](NC(=O)CCl)c1ccccc1", "log2 ratio of Biotin-Ahx-Ub-VS probe labelling": 0.104}
{"molecule": "Cl.Cn1c(CNC(=O)CCl)nc2cccnc21", "log2 ratio of Biotin-Ahx-Ub-VS probe labelling": -0.175}
{"molecule": "O=C(CCl)N[C@H]1CCS(=O)(=O)c2ccccc21", "log2 ratio of Biotin-Ahx-Ub-VS probe labelling": -0.119}
{"molecule": "O=C(CCl)N1CCc2[nH]c3ccccc3c2C1", "log2 ratio of Biotin-Ahx-Ub-VS probe labelling": -0.357}
{"molecule": "Cc1ccc(N2CCC(NC(=O)CCl)C2=O)cc1", "note": "(stereo not given)", "log2 ratio of Biotin-Ahx-Ub-VS probe labelling": -0.233}
{"molecule": "COc1ccc(-c2csc(NC(=O)CCl)n2)cc1", "log2 ratio of Biotin-Ahx-Ub-VS probe labelling": -0.229}
{"molecule": "O=C(CCl)N1CCC(OCc2ccccc2F)CC1", "log2 ratio of Biotin-Ahx-Ub-VS probe labelling": -0.181}
{"molecule": "Cc1noc(C)c1CNC(=O)CCl", "log2 ratio of Biotin-Ahx-Ub-VS probe labelling": -0.912}
{"molecule": "O=C(CCl)NCc1ccc2c(c1)OCO2", "log2 ratio of Biotin-Ahx-Ub-VS probe labelling": -0.126}
{"molecule": "O=C(CCl)NC1CCCCNC1=O", "note": "(stereo not given)", "log2 ratio of Biotin-Ahx-Ub-VS probe labelling": -0.0454}
{"molecule": "O=C(CCl)Nc1cc(Cl)ccc1-n1cncn1", "log2 ratio of Biotin-Ahx-Ub-VS probe labelling": -0.15}
{"molecule": "Cc1cccc(N(CCC#N)C(=O)CCl)c1C", "log2 ratio of Biotin-Ahx-Ub-VS probe labelling": -0.11}
{"molecule": "Cc1nc(-c2cccc(NC(=O)CCl)c2)cs1", "log2 ratio of Biotin-Ahx-Ub-VS probe labelling": -0.0833}
{"molecule": "Cl.Cn1cnc2cc(CNC(=O)CCl)ccc21", "log2 ratio of Biotin-Ahx-Ub-VS probe labelling": 0.00285}
